“And” between values parts separate entries of the source, which are not always exact repeats. Identical values can stand only once. The source made the active and inactive calls. How the source made its calls: active means hit-call score of the fitted dose curve at least 0.9, where 1 is the maximum; inactive means score below 0.9.

Read-out in assay [1]: Transforming growth factor beta 1 (TGFb1), TGFB1 (gene 7040)
Description: BSK_KF3CT_TGFb1: BioMAP Diversity Plus: KF3CT Assay for Transforming growth factor beta 1 (TGFb1) Biomarker Activity (AID 2283072). Particulars: primary human keratinocytes with fibroblasts; actives raise or lower the signal. A digest of the protocol: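 Human keratinocyte/foreskin fibroblast co-culture; TGF-b1 measured by ELISA 24 h after dosing, fitted bidirectionally versus DMSO. Cytotoxicity checked in parallel cultures by total protein (SRB staining, 560 nm).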

Read-out in assay [2]: Matrix Metallopeptidase 9 (MMP9), MMP9 (gene 4318)
Description: BSK_KF3CT_MMP9: BioMAP Diversity Plus: KF3CT Assay for Matrix Metallopeptidase 9 (MMP9) Biomarker Activity (AID 2283074).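 On AC50: MMP9 protein level quantified by ELISA in the co-culture.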 To be noted: primary human keratinocytes with fibroblasts; actives raise or lower the signal. An outline of the steps: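 Human keratinocyte and foreskin fibroblast co-culture exposed to chemicals for 24 h; MMP9 biomarker measured by ELISA, bidirectional fitting relative to DMSO; cytotoxicity tracked by SRB total protein staining in parallel cultures.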

Read-out in assay [3]: urokinase plasminogen activator (uPA), PLAU (gene 5328)
Description: BSK_KF3CT_uPA: BioMAP Diversity Plus: KF3CT Assay for urokinase plasminogen activator (uPA) Biomarker Activity (AID 2283075). To be noted: primary human keratinocytes with fibroblasts; actives raise or lower the signal. A digest of the protocol: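 Primary human keratinocyte/foreskin fibroblast co-culture exposed to chemical; uPA measured by ELISA at 24 h. Bidirectional fit versus DMSO, with parallel SRB total-protein staining for cytotoxicity.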

Read-out in assay [4]: CD40, CD40 (gene 958)
In words: BSK_LPS_CD40: BioMAP Diversity Plus: LPS Assay for CD40 Biomarker Activity (AID 2283076). Particulars: primary human HUVEC with PBMC; actives raise or lower the signal. An outline of the steps:
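ELISA readout of CD40 in HUVEC/PBMC co-culture (BSK_LPS system), 24 h post-dosing; bidirectional curve fit, DMSO baseline; parallel SRB total-protein staining for cytotoxicity.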

Read-out in assay [5]: E-selectin (Homo sapiens) (UniProt P16581)
In words: BSK_LPS_Eselectin: BioMAP Diversity Plus: LPS Assay for Eselectin Biomarker Activity (AID 2283077). To be noted: primary human HUVEC with PBMC; actives raise or lower the signal. An outline of the steps:
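ELISA readout of E-selectin, 24 h post-dose, HUVEC + PBMC co-culture (LPS system). Gain or loss of signal vs DMSO baseline, bidirectional fit.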

A short description of assay [6]: BSK_LPS_SRB: Viability Assessment in the BioMAP Diversity Plus: LPS Assay (AID 2283079).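 Further: total protein by sulforhodamine B absorbance as a cytotoxicity measure; measured one day after compound addition; fitted in both directions against DMSO so loss or gain of signal counts.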 To be noted: primary human HUVEC with PBMC. A digest of the protocol:
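HUVEC + PBMC co-culture, LPS-stimulated; compound 24 h. 10% TCA fix, 0.1% SRB stain, A560. Bidirectional fit vs DMSO.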

Read-out in assay [7]: Interleukin-1 alpha (IL1a), IL1A (gene 3552)
Description: BSK_LPS_IL1a: BioMAP Diversity Plus: LPS Assay for Interleukin-1 alpha (IL1a) Biomarker Activity (AID 2283080). Particulars: primary human HUVEC with PBMC; actives raise or lower the signal. An outline of the steps: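 HUVEC/PBMC co-culture, LPS system; 24 h after dosing; IL-1a by ELISA; gain or loss of signal fitted bidirectionally vs DMSO baseline.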

Read-out in assay [8]: Monocyte Chemoattractant Protein-1 (MCP1), CCL2 (gene 6347)
In words: BSK_LPS_MCP1: BioMAP Diversity Plus: LPS Assay for Monocyte Chemoattractant Protein-1 (MCP1) Biomarker Activity (AID 2283081).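 On AC50: secreted MCP-1 protein quantified by ELISA in culture supernatant.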 Particulars: primary human HUVEC with PBMC; actives raise or lower the signal. An outline of the steps: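 ELISA read-out of MCP-1 after 24 h chemical dosing of a human umbilical vein endothelial cell/peripheral blood mononuclear cell co-culture stimulated with LPS. Gain or loss of signal fitted relative to DMSO controls.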

The nature of assay [9]: BSK_LPS_PGE2: BioMAP Diversity Plus: LPS Assay for Prostaglandin E2 (PGE2) Biomarker Activity (AID 2283082). Particulars: primary human HUVEC with PBMC; actives raise or lower the signal. An outline of the steps: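 HUVEC plus human PBMC co-culture stimulated with LPS; secreted PGE2 quantified by ELISA 24 h after chemical dosing. Activity fitted bidirectionally against DMSO baseline; parallel SRB staining (0.1% SRB after 10% TCA fixation, 560 nm) flags overt cytotoxicity.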

Read-out in assay [10]: Macrophage colony-stimulating factor (MCSF), CSF1 (gene 1435)
In words: BSK_LPS_MCSF: BioMAP Diversity Plus: LPS Assay for Macrophage colony-stimulating factor (MCSF) Biomarker Activity (AID 2283083). To be noted: primary human HUVEC with PBMC; actives raise or lower the signal. An outline of the steps:
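HUVEC + PBMC co-culture (human primary), 24 h post-dose; M-CSF by ELISA; gain/loss of signal fitted bidirectionally vs DMSO baseline.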

Read-out in assay [11]: Tissue Factor, F3 (gene 2152)
Description: BSK_LPS_TissueFactor: BioMAP Diversity Plus: LPS Assay for Tissue Factor Biomarker Activity (AID 2283084). To be noted: primary human HUVEC with PBMC; actives raise or lower the signal. A digest of the protocol:
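HUVEC/PBMC co-culture, LPS-activated; CD142 ELISA read 24 h post-dose; bidirectional curve fit vs DMSO negative control.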

Read-out in assay [12]: Tumor necrosis factor (Homo sapiens) (UniProt P01375)
In words: BSK_LPS_TNFa: BioMAP Diversity Plus: LPS Assay for Tumour Necrosis Factor alpha (TNFa) Biomarker Activity (AID 2283085). Particulars: primary human HUVEC with PBMC; actives raise or lower the signal. An outline of the steps:
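Human umbilical vein endothelial cells co-cultured with PBMC and stimulated with LPS. TNFa was measured by ELISA 24 h after chemical dosing, fitted bidirectionally relative to DMSO.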

Read-out in assay [13]: Vascular cell adhesion molecule 1 (VCAM1), VCAM1 (gene 7412)
In words: BSK_LPS_VCAM1: BioMAP Diversity Plus: LPS Assay for Vascular cell adhesion molecule 1 (VCAM1) Biomarker Activity (AID 2283086). To be noted: primary human HUVEC with PBMC; actives raise or lower the signal. A digest of the protocol: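 Human umbilical vein endothelial cells co-cultured with PBMC and stimulated with LPS; VCAM-1 measured by ELISA 24 h after dosing. Bidirectional curve fitting against DMSO baseline; cytotoxicity tracked in parallel by SRB total-protein staining.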

Read-out in the next assay: CD38, CD38 (gene 952)
Description: BSK_SAg_CD38: BioMAP Diversity Plus: SAg Assay for CD38 Biomarker Activity (AID 2283087). To be noted: primary human HUVEC with PBMC; actives raise or lower the signal. An outline of the steps: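 Human HUVEC plus PBMC co-culture stimulated with superantigen; CD38 measured by ELISA 24 h after chemical dosing. Fluorescence read-out, bidirectional fit against DMSO; cytotoxicity tracked in parallel by SRB and Alamar Blue.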

Read-out in assay [14]: CD40, CD40 (gene 958)
In words: BSK_SAg_CD40: BioMAP Diversity Plus: SAg Assay for CD40 Biomarker Activity (AID 2283088). To be noted: primary human HUVEC with PBMC; actives raise or lower the signal. A digest of the protocol:
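HUVEC/PBMC co-culture, 24 h post-dose; CD40 by ELISA, fluorescence intensity; bidirectional fit vs DMSO negative control.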

Read-out in another assay: CD69, CD69 (gene 969)
In words: BSK_SAg_CD69: BioMAP Diversity Plus: SAg Assay for CD69 Biomarker Activity (AID 2283089).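 On AC50: cell surface CD69 protein quantified by ELISA with fluorescence detection.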 To be noted: primary human HUVEC with PBMC; actives raise or lower the signal. A digest of the protocol: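 ELISA, fluorescence read-out: CD69 on human umbilical vein endothelial cell + PBMC co-culture, 24 h post-dosing. Gain or loss of signal fitted bidirectionally against DMSO baseline.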

Read-out in assay [15]: Monocyte Chemoattractant Protein-1 (MCP1), CCL2 (gene 6347)
In words: BSK_SAg_MCP1: BioMAP Diversity Plus: SAg Assay for Monocyte Chemoattractant Protein-1 (MCP1) Biomarker Activity (AID 2283090). To be noted: primary human HUVEC with PBMC; actives raise or lower the signal. An outline of the steps:
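MCP-1 levels in the endothelial–PBMC SAg co-culture were quantified by ELISA at 24 h post-dosing; both increases and decreases versus DMSO scored. Cytotoxicity monitored by SRB total protein in parallel cultures.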

Read-out in assay [16]: E-selectin (Homo sapiens) (UniProt P16581)
Description: BSK_SAg_Eselectin: BioMAP Diversity Plus: SAg Assay for Eselectin Biomarker Activity (AID 2283091). Particulars: primary human HUVEC with PBMC; actives raise or lower the signal. An outline of the steps:
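E-selectin ELISA readout at 24 h post-dosing in human umbilical vein endothelial cell/PBMC co-culture; gain or loss of signal fitted relative to DMSO baseline.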

Read-out in assay [17]: C-C motif chemokine 2 (Homo sapiens) (UniProt P13500)
In words: BSK_KF3CT_MCP1: BioMAP Diversity Plus: KF3CT Assay for Monocyte Chemoattractant Protein 1 (MCP1/CCL2) Biomarker Activity (AID 2283073). Particulars: primary human keratinocytes with fibroblasts; actives raise or lower the signal. An outline of the steps:
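KF3CT skin co-culture (keratinocytes/foreskin fibroblasts), 24 h post-dose; MCP-1 by ELISA; gain/loss of signal fit bidirectionally vs DMSO baseline.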

Sequence of E-selectin (Homo sapiens) (P16581 whole entry, looked up): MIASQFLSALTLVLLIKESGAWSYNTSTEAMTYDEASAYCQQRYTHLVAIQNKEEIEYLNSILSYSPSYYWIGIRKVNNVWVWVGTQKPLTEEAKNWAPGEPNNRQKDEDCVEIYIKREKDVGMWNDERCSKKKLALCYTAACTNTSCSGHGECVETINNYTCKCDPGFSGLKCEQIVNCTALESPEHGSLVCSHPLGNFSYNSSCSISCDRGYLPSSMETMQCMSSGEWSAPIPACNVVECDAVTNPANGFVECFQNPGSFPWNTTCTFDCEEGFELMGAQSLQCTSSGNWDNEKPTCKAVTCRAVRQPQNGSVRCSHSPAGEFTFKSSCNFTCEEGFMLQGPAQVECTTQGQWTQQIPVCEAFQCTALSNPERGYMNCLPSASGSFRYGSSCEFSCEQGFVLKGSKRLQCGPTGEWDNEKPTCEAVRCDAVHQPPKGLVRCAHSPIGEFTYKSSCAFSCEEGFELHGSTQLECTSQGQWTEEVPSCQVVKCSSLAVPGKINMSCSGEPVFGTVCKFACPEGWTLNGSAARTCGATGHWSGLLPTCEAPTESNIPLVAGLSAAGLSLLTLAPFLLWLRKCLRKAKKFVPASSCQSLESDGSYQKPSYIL
Sequence of Tumor necrosis factor (Homo sapiens) (P01375 whole entry, looked up): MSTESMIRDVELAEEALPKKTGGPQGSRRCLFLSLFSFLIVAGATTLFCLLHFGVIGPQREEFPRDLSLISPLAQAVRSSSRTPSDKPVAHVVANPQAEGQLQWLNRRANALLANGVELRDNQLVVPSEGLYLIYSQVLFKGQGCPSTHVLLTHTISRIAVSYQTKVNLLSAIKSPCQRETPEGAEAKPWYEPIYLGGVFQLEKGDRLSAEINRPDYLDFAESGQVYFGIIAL

With `COc1nc(C)nc(NC(=O)NS(=O)(=O)c2ccccc2OCCCl)n1`, the outcome in assay [1] was “inactive”; in assay [2] it was “inactive”; in assay [3], “inactive”; with CD40, CD40 (gene 958) [4] it was “inactive”; in [5] it was “inactive”; in assay [6], “inactive”. The result in [7], in [8], in assay [9], in assay [10], in [11] and in assay [12] was inactive. In addition, the outcome was “inactive” in assay [13]; “inactive” in the assay with CD38, CD38 (gene 952); “inactive” in the assay with CD40, CD40 (gene 958) [14]; “inactive” with CD69, CD69 (gene 969); “inactive” in assay [15]; “inactive” in assay [16].

The AC50 is the concentration at which the activity in the assay is half-maximal. Take `N#CSCSc1nc2ccccc2s1`: the AC50 in assay [1] was 10.2 µM (active) and 11.5 µM (active); in assay [17], 2.31 µM (active) and 11.1 µM (active); in [2], 10.6 µM (active) and 10.3 µM (active); in [3], 6.91 µM (active) and 11.5 µM (active); with CD40, CD40 (gene 958) [4], 1.9 µM (active) and 5.14 µM (active); in assay [5] it was 3.96 µM (active) and 8.13 µM (active). Further, the AC50 in assay [6] was 8.07 µM (active) and 9.64 µM (active); in [7], 1.51 µM (active) and 4.83 µM (active); in assay [8] it was 6.17 µM (active) and 6.23 µM (active); in assay [9], 1.9 µM (active) and 2.28 µM (active); in [10] it was 2.25 µM (active) and 6.78 µM (active); in assay [11], 2.42 µM (active) and 5.42 µM (active). Moreover, the AC50 in [13] was 4.53 µM (active) and 9.69 µM (active); in the assay with CD38, CD38 (gene 952) it was 5.37 µM (active) and 5.56 µM (active); with CD40, CD40 (gene 958) [14] it was 5.42 µM (active) and 6.26 µM (active); with CD69, CD69 (gene 969) it was 3.12 µM (active) and 6.36 µM (active); in [15] it was 7.7 µM (active) and 10.5 µM (active); in [16], 5.69 µM (active) and 8.52 µM (active).

With `c1ccc2[nH]c(-c3cscn3)nc2c1`, the outcome in assay [1] was “inactive”; in assay [2], “inactive”; in [3], “inactive”; in the assay with CD40, CD40 (gene 958) [4], “inactive”; in assay [5] it was “inactive”; in assay [6], “inactive”. In addition, the outcome in assay [7], in [8], in assay [9], in [10], in assay [11] and in [12] was inactive. Besides, the outcome was “inactive” in assay [13]; “inactive” with CD38, CD38 (gene 952); “inactive” with CD40, CD40 (gene 958) [14]; “inactive” with CD69, CD69 (gene 969); “inactive” in [15]; “inactive” in assay [16].

The values are drawn from PubChem BioAssay (EPA / NIEHS).
